Source: PubChem BioAssay (Tox21)
Results filed as inconclusive are left out. Active and inactive are the calls of the source. Unless noted, the call rests on the fitted dose curve; in most records, active means well fitted curve in the direction sought with a large enough effect in the repeat runs; inconclusive means weak or mixed curves; inactive means no such curve, though single readings can be large; an effect the other way counts as inactive or inconclusive.

Experiments:
[1] = qHTS assay to identify small molecule agonists of the peroxisome proliferator-activated receptor delta (PPARd) signaling pathway - cell viability counter screen (AID 743211); further: on the % scale 0 is the no-effect control and ±100 the full control effect; nearly all actives have a fitted effect of over 55% in size
Summary of the method: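 PPARd-bla HEK293H cells (3000/well) were pre-incubated 5 h at 37 C, then exposed to compound for 17 h at 37 C. After 2 h with LiveBLAzer substrate, CellTiter-Glo was added to the same wells; luminescence read after 30 min at room temperature.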

[2] = target: Peroxisome proliferator-activated receptor delta (Homo sapiens) (UniProt Q03181); assay: qHTS assay to identify small molecule agonists of the peroxisome proliferator-activated receptor delta (PPARd) signaling pathway (AID 743212; calls by dose curve; further: on the % scale 0 is the no-effect control and ±100 the full control effect)
Chain of Peroxisome proliferator-activated receptor delta (Homo sapiens) (Q03181 whole entry, looked up): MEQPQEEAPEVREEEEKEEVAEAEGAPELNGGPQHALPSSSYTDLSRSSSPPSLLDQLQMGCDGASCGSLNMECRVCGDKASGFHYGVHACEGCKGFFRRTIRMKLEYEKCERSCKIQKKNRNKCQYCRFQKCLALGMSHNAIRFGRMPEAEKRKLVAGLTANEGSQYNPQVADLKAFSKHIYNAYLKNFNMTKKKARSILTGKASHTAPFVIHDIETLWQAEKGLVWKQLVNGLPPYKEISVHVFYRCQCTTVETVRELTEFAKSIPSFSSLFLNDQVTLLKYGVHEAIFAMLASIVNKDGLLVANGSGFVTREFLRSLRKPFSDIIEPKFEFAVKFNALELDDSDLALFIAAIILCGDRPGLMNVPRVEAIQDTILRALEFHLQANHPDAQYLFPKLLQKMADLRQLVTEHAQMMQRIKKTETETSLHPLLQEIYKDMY
Summary of the method: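 Beta-lactamase reporter read by fluorescence (LiveBLAzer B/G FRET, 2 h, room temperature). Test agents, in DMSO, incubated at 37 C with PPARd-bla HEK293H cells.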

[3] = qHTS assay to identify small molecule antagonists of the peroxisome proliferator-activated receptor delta (PPARd) signaling pathway - cell viability counter screen (AID 743213); further: on the % scale 0 is the no-effect control and ±100 the full control effect; nearly all actives have a fitted effect of over 50% in size
Summary of the method: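 Cytotoxicity counter screen: CellTiter-Glo luminescence read 30 min after addition, in the same wells as the reporter assay. There, PPARd UAS-bla HEK293H cells (3000/well) were treated 17 h at 37 C with compound and 300 nM L165041.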

[4] = target: Peroxisome proliferator-activated receptor delta (Homo sapiens) (UniProt Q03181); assay: qHTS assay to identify small molecule antagonists of the peroxisome proliferator-activated receptor delta (PPARd) signaling pathway (AID 743215; active means well fitted inhibition curve with a large enough effect in the signal ratio in the repeat runs, not every such curve was filed as active; the % refers to the signal ratio;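 further: cells stimulated with agonist L165041 at 300 nM final during compound exposure; series mostly up to about 62 µM; on the % scale 0 is the no-effect control and ±100 the full control effect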)
Summary of the method: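 Cells: HEK293H with a UAS-driven beta-lactamase reporter responsive to PPARd. Compounds were co-added with L165041 (300 nM, final) and incubated 17 h at 37 C before a 2 h room-temperature FRET substrate step and fluorescence reading.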

[5] = qHTS assay to identify small molecule agonists of the farnesoid-X-receptor (FXR) signaling pathway - cell viability counter screen (AID 743218); further: on the % scale 0 is the no-effect control and ±100 the full control effect; nearly all actives have a fitted effect of over 45% in size
Summary of the method: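 Cells were seeded, left 5 h at 37 C and 5% CO2, then dosed with compound in DMSO for 16 h. After the beta-lactamase FRET read, CellTiter-Glo was added and luminescence measured 30 min later.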

[6] = qHTS assay to identify small molecule antagonists of the farnesoid-X-receptor (FXR) signaling pathway - cell viability counter screen (AID 743221; active means well fitted cell-killing curve with a large enough effect in the repeat runs, not every such curve was filed as active; further: on the % scale 0 is the no-effect control and ±100 the full control effect; nearly all actives have a fitted effect of over 50% in size)
Summary of the method: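 GeneBLAzer FXR-UAS-bla HEK 293T cells, compound plus chenodeoxycholic acid (50 uM final), 16 h at 37 C. CellTiter-Glo added to the same wells after the beta-lactamase read; luminescence read after 30 min at room temperature as viability.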

[7] = qHTS assay to identify small molecule agonists of the vitamin D receptor (VDR) signaling pathway - cell viability counter screen (AID 743224); further: series mostly up to about 63 µM; on the % scale 0 is the no-effect control and ±100 the full control effect; nearly all actives have a fitted effect of over 50% in size
Summary of the method: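 Cells: VDR-bla, 2,000/well, settled 4 h. Treatment: compounds in DMSO, 16 h, 37C/5% CO2. Readout: CellTiter-Glo luminescence after 30 min RT.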

[8] = qHTS assay to identify small molecule antagonists of the vitamin D receptor (VDR) signaling pathway - cell viability counter screen (AID 743225); further: on the % scale 0 is the no-effect control and ±100 the full control effect; nearly all actives have a fitted effect of over 50% in size
Summary of the method: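 VDR-UAS-bla HEK 293T cells were plated and incubated 4 h at 37C, then dosed with compound plus 3 nM (final) 1-alpha,25-dihydroxyvitamin D3 for 16 h. After the 2 h beta-lactamase read, viability in the same wells was read as CellTiter-Glo luminescence after 30 min at room temperature.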

[9] = qHTS assay to identify small molecule agonists of the NFkB signaling pathway (AID 1159509; active means well fitted curve in the direction sought with a large enough effect in the signal ratio in the repeat runs, not every such curve was filed as active; the % refers to the signal ratio; further: series mostly up to about 61 µM; on the % scale 0 is the no-effect control and ±100 the full control effect)
Summary of the method: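 Beta-lactamase reporter assay run in quantitative high-throughput format on an NF-kB-responsive ME-180 line, with 5 hr compound treatment and a FRET-based blue/green fluorescence readout.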

[10] = qHTS assay to identify small molecule agonists of the NFkB signaling pathway - cell viability counter screen (AID 1159515; calls by dose curve; further: series mostly up to about 61 µM; on the % scale 0 is the no-effect control and ±100 the full control effect; nearly all actives have a fitted effect of over 55% in size)
Summary of the method: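 Cells are seeded (2,000 NFkB-bla ME-180 per well), rested overnight, and dosed with DMSO-dissolved compounds for 5 hr at 37 C. Viability is then read by CellTiter-Glo luminescence after 30 min at room temperature.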

[11] = qHTS assay to identify small molecule agonists of the endoplasmic reticulum stress response signaling pathway (AID 1159516; active means well fitted activation curve with a large enough effect in the signal ratio in the repeat runs, not every such curve was filed as active; the % refers to the signal ratio; further: on the % scale 0 is the no-effect control and ±100 the full control effect)
Summary of the method: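 Cells are seeded at 1,500 per well and incubated overnight. Compounds in DMSO are added for 5 hr at 37 C, then beta-lactamase FRET substrate for 2 hr at room temperature, and fluorescence at 460 and 530 nm is measured.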

[12] = qHTS assay to identify small molecule agonists of the endoplasmic reticulum stress response signaling pathway - cell viability counter screen (AID 1159517; calls by dose curve)
Summary of the method: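 Cytotoxicity of test compounds toward ESRE-bla HeLa cells was assessed after 5 hr exposure. The luminescent CellTiter-Glo signal was measured 30 min after reagent addition.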

[13] = qHTS assay to identify small molecule antagonists of the retinoid-related orphan receptor gamma (ROR-gamma) signaling pathway - cell viability counter screen (AID 1159520)
Summary of the method: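 Tet-on ROR gamma CHO cells (1,000/well) were plated 4 hr, given compounds in DMSO for 2 hr at 37 C, then induced with 1 uM final doxycycline for 16 hr. Viability was read as ATP by CellTiter-Glo luminescence after 30 min.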

[14] = target: Nuclear receptor ROR-gamma (Homo sapiens) (UniProt P51449); assay: qHTS assay to identify small molecule antagonists of the retinoid-related orphan receptor gamma (ROR-gamma) signaling pathway (AID 1159521)
Summary of the method: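 Tet-on ROR-gamma CHO cells with ROR response element-luciferase reporter; compounds added 2 hr before 1 uM doxycycline induction, then 16 hr at 37 C. Antagonism scored as decreased ONE-Glo luminescence.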

[15] = qHTS assay to identify small molecule agonists of the AP-1 signaling pathway - cell viability counter screen (AID 1159525; calls by dose curve; further: nearly all actives have a fitted effect of over 55% in size)
Summary of the method: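 Each titration point was normalised to DMSO and tetra n-octyl ammonium bromide controls. The read was Cell Titer Glo luminescence after 30 min at RT, following 5 h compound exposure of ME-180 AP-1-bla cells at 37 °C.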

[16] = qHTS assay to identify small molecule agonists of the AP-1 signaling pathway (AID 1159526; calls by dose curve; further: on the % scale 0 is the no-effect control and ±100 the full control effect)
[17] = target: Vitamin D3 receptor (Homo sapiens) (UniProt P11473); assay: qHTS assay to identify small molecule agonists of the vitamin D receptor (VDR) signaling pathway (AID 743222; calls by dose curve; further: on the % scale 0 is the no-effect control and ±100 the full control effect)
Chain of Vitamin D3 receptor (Homo sapiens) (P11473 whole entry, looked up): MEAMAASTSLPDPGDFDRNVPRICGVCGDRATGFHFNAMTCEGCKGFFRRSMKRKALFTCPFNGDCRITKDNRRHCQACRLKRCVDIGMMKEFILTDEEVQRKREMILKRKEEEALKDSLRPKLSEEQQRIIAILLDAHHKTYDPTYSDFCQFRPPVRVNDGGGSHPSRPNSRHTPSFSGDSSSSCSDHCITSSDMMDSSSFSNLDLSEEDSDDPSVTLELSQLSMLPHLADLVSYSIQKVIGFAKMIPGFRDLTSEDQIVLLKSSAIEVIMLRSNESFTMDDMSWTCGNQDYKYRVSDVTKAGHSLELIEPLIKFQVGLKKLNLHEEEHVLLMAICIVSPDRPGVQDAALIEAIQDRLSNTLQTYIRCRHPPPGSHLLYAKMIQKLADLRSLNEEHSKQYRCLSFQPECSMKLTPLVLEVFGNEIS
Summary of the method: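 Cells carrying a VDR-driven beta-lactamase reporter are seeded at 2,000 per well and rested 4 h. Compounds in DMSO are added for 16 h at 37C, and FRET substrate fluorescence is measured after 2 h at room temperature.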

[18] = target: Vitamin D3 receptor (Homo sapiens) (UniProt P11473); assay: qHTS assay to identify small molecule antagonists of the vitamin D receptor (VDR) signaling pathway (AID 743223; active means well fitted inhibition curve with a large enough effect in the signal ratio in the repeat runs, not every such curve was filed as active; the % refers to the signal ratio; further: on the % scale 0 is the no-effect control and ±100 the full control effect)
Summary of the method: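 VDR-bla cells were treated with compound plus 3 nM final 1alpha,25-dihydroxyvitamin D3 for 16 h at 37C. Beta-lactamase reporter read by B/G FRET substrate fluorescence after 2 h at room temperature. qHTS format.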

COC(=O)/C=C\C(=O)O
inactive: outcome [1] | outcome [2] | outcome [3] | outcome [4] | outcome [5] | outcome [6] | outcome [7] | outcome [8] | outcome [9] | outcome [10] | outcome [11] | outcome [12] | outcome [13] | outcome [14] | outcome [15] | outcome [16]

O=C1CCC(=O)N1Cl
inactive: outcome [1] | outcome [2] | outcome [3] | outcome [4] | outcome [5] | outcome [6] | outcome [17] | outcome [18] | outcome [7] | outcome [8] | outcome [9] | outcome [10] | outcome [11] | outcome [12] | outcome [13] | outcome [14] | outcome [15] | outcome [16]

O=Cc1cc2ccccc2o1
inactive: outcome [1] | outcome [2] | outcome [3] | outcome [4] | outcome [5] | outcome [6] | outcome [17] | outcome [18] | outcome [8] | outcome [9] | outcome [10] | outcome [11] | outcome [12] | outcome [13] | outcome [14] | outcome [15] | outcome [16]

c1ccc2c(CC3=NCCN3)cccc2c1
inactive: outcome [1] | outcome [2] | outcome [3] | outcome [4] | outcome [5] | outcome [6] | outcome [7] | outcome [8] | outcome [9] | outcome [10] | outcome [11] | outcome [12] | outcome [13] | outcome [14] | outcome [15] | outcome [16]

CC(O)COC(C)(C)C (stereo unspecified)
inactive: outcome [1] | outcome [2] | outcome [3] | outcome [4] | outcome [5] | outcome [6] | outcome [17] | outcome [18] | outcome [7] | outcome [8] | outcome [9] | outcome [10] | outcome [11] | outcome [12] | outcome [13] | outcome [14] | outcome [15] | outcome [16]

C#CCN[C@@H]1CCc2ccccc21
inactive: outcome [1] | outcome [2] | outcome [3] | outcome [4] | outcome [5] | outcome [6] | outcome [7] | outcome [8] | outcome [9] | outcome [10] | outcome [11] | outcome [12] | outcome [13] | outcome [14] | outcome [15] | outcome [16]

CCOC(CN1CCN(CC(C)C(=O)c2ccccc2)CC1)c1ccccc1 (stereo unspecified)
inactive: outcome [1] | outcome [2] | outcome [3] | outcome [4] | outcome [5] | outcome [6] | outcome [7] | outcome [8] | outcome [9] | outcome [10] | outcome [11] | outcome [12] | activity, negative = cytotoxicity [13] -1.7% [at 19 µM] | activity change, negative = inhibition [14] -4.62% [at 19 µM] | viability change, negative = cytotoxic [15] 14.4% [at 15.8 µM] | activation [16] 5.61% [at 15.8 µM]

COc1cc2c(cc1OC)CN(C(=O)[C@H](C)N[C@@H](CCc1ccccc1)C(=O)O)[C@H](C(=O)O)C2
inactive: outcome [1] | outcome [2] | outcome [3] | outcome [4] | outcome [5] | outcome [6] | outcome [7] | outcome [8] | outcome [9] | outcome [10] | outcome [11] | outcome [12] | outcome [13] | outcome [14] | outcome [15] | outcome [16]

CC(C)COC(=O)c1ccccc1
inactive: outcome [1] | outcome [2] | outcome [3] | outcome [4] | outcome [5] | outcome [17] | outcome [18] | outcome [7] | outcome [9] | outcome [10] | outcome [11] | outcome [12] | outcome [13] | outcome [14] | outcome [15] | outcome [16]

CC(C)NC(=O)c1ccc(C=O)cc1
inactive: outcome [1] | outcome [2] | outcome [3] | outcome [4] | outcome [5] | outcome [6] | outcome [17] | outcome [18] | outcome [7] | outcome [8] | outcome [9] | outcome [10] | outcome [11] | outcome [12] | outcome [13] | outcome [14] | outcome [15] | outcome [16]

CCCCCC(C)O (stereo unspecified)
inactive: outcome [1] | outcome [2] | outcome [3] | outcome [4] | outcome [5] | outcome [6] | outcome [17] | outcome [18] | outcome [7] | outcome [8] | outcome [9] | outcome [10] | outcome [11] | outcome [12] | outcome [13] | outcome [14] | outcome [15] | outcome [16]

CC(C)=CCC/C(C)=C/COC=O
inactive: outcome [1] | outcome [2] | outcome [3] | outcome [4] | outcome [5] | outcome [6] | outcome [18] | outcome [7] | outcome [8] | outcome [9] | outcome [10] | outcome [11] | outcome [12] | outcome [13] | outcome [14] | outcome [15] | outcome [16]

[O-][n+]1cccc(/C(Cl)=N/OC[C@@H](O)CN2CCCCC2)c1
inactive: outcome [1] | outcome [2] | outcome [3] | outcome [4] | outcome [5] | outcome [6] | outcome [7] | outcome [8] | outcome [9] | outcome [10] | outcome [11] | outcome [12] | outcome [13] | outcome [14] | outcome [15] | outcome [16]

Cc1ncc([N+](=O)[O-])n1CC(C)O (stereo unspecified)
inactive: outcome [1] | outcome [2] | outcome [3] | outcome [4] | outcome [5] | outcome [6] | outcome [17] | outcome [18] | outcome [7] | outcome [8] | outcome [9] | outcome [10] | outcome [11] | outcome [12] | outcome [13] | outcome [14] | outcome [15] | outcome [16]

CCOc1cccc(N)c1
inactive: outcome [1] | outcome [2] | outcome [3] | outcome [4] | outcome [5] | outcome [6] | outcome [17] | outcome [18] | outcome [7] | outcome [8] | outcome [9] | outcome [10] | outcome [11] | outcome [12] | outcome [13] | outcome [14] | outcome [15] | outcome [16]

OC[C@@H](O)C(O)[C@@H](O)CO (stereo partly specified)
inactive: outcome [1] | outcome [2] | outcome [3] | outcome [4] | outcome [5] | outcome [17] | outcome [7] | outcome [9] | outcome [10] | outcome [11] | outcome [12] | outcome [13] | outcome [14] | outcome [15] | outcome [16]

CC(=O)c1cc(C)oc1C
inactive: outcome [1] | outcome [2] | outcome [4] | outcome [5] | outcome [6] | outcome [17] | outcome [18] | outcome [7] | outcome [8] | outcome [9] | outcome [10] | outcome [11] | outcome [12] | outcome [13] | outcome [14] | outcome [15] | outcome [16]
